PAX8 inh HTS: lowers PAX8-driven luciferase in RMG-I cells; RMG-I TPO-luciferase reporter, SteadyGlo, 24 h; 360,000 compounds, 1.2% hits; AID 652154; inhibition, % at 12.6 µM;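 active = mean replicate inhibition at least 60% with every replicate also reaching 60%; inconclusive = only one of the two criteria is met; inactive = mean below 60% and not all replicates reaching 60%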;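 note: luciferase light reporting Pax8 driven TPO promoter activity; plate controls were median of neutral control wells for no effect and mitoxantrone controls for full effect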
EWS-Fli block: blocks EWS/Fli oncoprotein-driven transcription; A673 NR0B1-luciferase reporter, viability-normalised; inhibition, % at 12.6 µM; 350,000 compounds, 0.67% hits; AID 651661;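 active = mean inhibition of at least 50% after viability correction, with every replicate also passing that limit; inconclusive = mean reaches 50% but only one of two replicates passes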;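 note: firefly luciferase signal divided by Alamar Blue viability fluorescence both relative to DMSO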
Shn3 inh set2: reduces Shn3 3'UTR luciferase signal in osteoblasts. Clone20 osteoblast Shn3 3'UTR firefly luciferase, 24 h. 360,000 compounds, 0.52% hits. inhibition, % at 12.5 µM;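 active = mean inhibition of at least 75% with every replicate also reaching 75%; inconclusive = mean inhibition at least 75% but some replicate below; inactive = mean inhibition below 75%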;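 note: 0% = median of neutral control wells and 100% = pilot-screen positive control compound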
EBV LMP1 NFkB: reduces LMP1-driven NF-kappaB luciferase signal. LMP1-induced NF-kappaB luciferase reporter cells, luminescence. inhibition, % at 12.5 µM. 350,000 compounds, 0.69% hits. AID 504558; in the data active = inhibition above about 41%; inconclusive = no clear call, values can overlap the other calls;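 note: 0% = neutral control wells and 100% = reference inhibitor control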
LGR2 inh: blocks bursicon-induced cAMP signaling via Drosophila LGR2; 380,000 compounds, 0.35% hits; HEK293 LGR2, CRE-luciferase, bursicon-stimulated, 4 h; inhibition, % at 9.99 µM; AID 720647;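 active = drop in luminescence signal, shown as inhibition above about 50% in the replicate tests, limit read from the data, passing the limit was not always enough; inconclusive = probably only some replicates passing the limit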;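 note: agonist challenge used bursicon conditioned medium at about half maximal strength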
TRPM1 prom inh: inhibitors of MITF-driven TRPM1 promoter in melanoma cells; SK-MEL-5 TRPM1 promoter luciferase, 24 h; inhibition, % at 12.5 µM; 330,000 compounds, 0.83% hits; AID 488899;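 active = mean inhibition across replicates of 60% or more, whatever share of single replicates reaches that level; inconclusive = some that reach 60%, reason not given; inactive = mean inhibition across replicates below 60%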
Active calls of the source: *; u = inconclusive; x = not tested or not shown. Rows were chosen to be rich in hits. Some 2.2% of all compounds tested hit in one or more screens of this group.

SMILES | PAX8 inh HTS | EWS-Fli block | Shn3 inh set2 | EBV LMP1 NFkB | LGR2 inh | TRPM1 prom inh
Cc1c2ccncc2c(C)c2c1[nH]c1ccccc12 | x | x | 17 | 11 | x | 89*
O=[N+]([O-])c1ccc(N2CCNCC2)cc1N1CCCCC1 | 83* | 12 | -8 | -5 | 6 | 6
O=C(O)CCCc1ccc(N(CCCl)CCCl)cc1 | -13 | 13 | 25 | 17 | 13 | 9
CCC(C)C(=O)N[C@@H](c1ccccc1)[C@@H](O)C(=O)O[C@H]1C[C@@]2(O)[C@@H](OC(=O)c3ccccc3)C3[C@](C)(C(=O)[C@H](OC(C)=O)C(=C1C)C2(C)C)[C@@H](O)C[C@H]1OC[C@@]31OC(C)=O (some centres not stated) | x | 56* | 18 | 14 | 7 | x
COc1cccc(C(c2nnnn2-c2ccc3c(c2)OCCO3)N2CCC(n3c(=O)[nH]c4ccccc43)CC2)c1OC (configuration not stated) | 93* | 25 | 87* | x | 20 | x
COC(=O)[C@H]1[C@H](CO)[C@H]2Cn3c(ccc(-c4cccc(C(=O)N(C)C)c4)c3=O)[C@@H]1N2C(=O)NC(C)C | -4 | 0 | x | x | 12 | x
CCN(CC)C(=O)c1ccc(NC(=O)Nc2ccccc2F)cc1 | 15 | 62* | 17 | 51* | 75* | 30
COC(=O)[C@@H]1[C@@H](CO)[C@@H]2Cn3c(ccc(-c4ccncc4)c3=O)[C@H]1N2CCc1ccccc1 | x | 2 | x | x | 1 | x
O=C(N/N=C/C1C(=O)NC(=S)N(c2ccccc2)C1=O)c1cc(Br)c(O)c(Br)c1 (configuration not stated) | 12 | 4 | -14 | 52* | 12 | 5
COC(=O)[C@@H]1[C@@H](CO)[C@@H]2Cn3c(ccc(C4=CCCCC4)c3=O)[C@H]1N2Cc1cccnc1 | 8 | 3 | x | x | 11 | x
O=C(N/N=C/c1c(O)n(C2CCCCC2)c(=S)[nH]c1=O)c1ccccc1O | -6 | -10 | 1 | 42* | 8 | 11
C[C@@H]1O[C@@H](O[C@H]2C[C@@H](O)[C@]3(CO)[C@H]4[C@H](O)C[C@]5(C)[C@@H](C6=CC(=O)OC6)CC[C@]5(O)[C@@H]4CC[C@]3(O)C2)[C@H](O)[C@H](O)[C@H]1O | x | x | 5 | 80* | x | 70*
COc1ccc(CN2Cc3cnnn3-c3ccccc3C2c2ccccc2)cc1 (configuration not stated) | 32 | 30 | 0 | -11 | 23 | 1
COC(=O)[C@H]1[C@H](CO)[C@H]2Cn3c(ccc(C4=CCCCC4)c3=O)[C@@H]1N2C(=O)NC(C)C | -5 | 3 | x | x | -4 | x
COc1cc(C2c3cc4c(cc3CC3COC(=O)C32)OCO4)cc(OC)c1O (configuration not stated) | 75* | 49 | -32 | 1 | -3 | 58
COc1ccc2c(c1)/C(=C/c1cnc[nH]1)C(=O)N2 | 79* | -28 | -10 | 88* | 95* | 35
COc1cc(C(=O)NN=Cc2ccc(N(CCCl)CCCl)cc2)cc(OC)c1OC | 18 | 12 | -20 | 34 | 9 | 1
NC(Cc1ccc(O)cc1)C(=O)NN=Cc1ccc(N(CCCl)CCCl)cc1 (configuration not stated) | 14 | 57* | 12 | 48* | 24 | 4
CC1=C(O)C(=O)C=C2C1=CC=C1C2(C)CCC2(C)C3CC(C)(C(=O)O)CCC3(C)CCC12C (configuration not stated) | 119* | 65* | 95* | 88* | x | 94*
O=[N+]([O-])c1ccc(N2CCOCC2)c2c1no[n+]2[O-] | 98* | 24 | 61 | 0 | x | x
O=C(O)[C@@H]1[C@@H](CO)[C@@H]2Cn3c(ccc(-c4cccnc4)c3=O)[C@H]1N2C(=O)Nc1cc(F)ccc1F | x | -1 | x | x | 5 | x
O=C(Cc1cccnc1)N1CCCCN2[C@H](CO)[C@H](c3ccc(C#CC4CC4)cc3)[C@@H]2C1 | 8 | -6 | x | x | x | x
CC(C)c1ccc(N2C(=O)CC(=O)NC2=O)cc1 | 23 | 10 | -10 | -5 | 8 | 8
c1cnc(OCCN2CC2)cn1 | 87* | -5 | -7 | -6 | x | -4
O=C(Cc1ccccn1)N1CCCCN2[C@H](CO)[C@@H](c3ccc(-c4ccc(F)cc4)cc3)[C@@H]2C1 | -19 | 1 | x | x | -2 | x
CC1OC(OC2C=C3CCC4C(CCC5(C)C(c6ccc(=O)oc6)CCC45O)C3(C)CC2)C(O)C(OC2OC(CO)C(O)C(O)C2O)C1O (configuration not stated) | 106* | u | -4 | 89* | 85* | 72*
COc1ccc(CN2Cc3cnnn3-c3ccccc3C2C#N)cc1 (configuration not stated) | 62* | u | -21 | 15 | 96* | 98*
